Screening results from PubChem.
This is a sample that favours compounds with a hit; in the whole collection about 4.5% have one here.
Mtb FBA inh: inhibits M. tuberculosis FBA enzyme | P9WQA3 | purified M. tuberculosis FBA, fluorescence read-out | inhibition, % at 1 µM | actives 2.3% (n = 360,000)
Target sequence (P9WQA3 whole entry, looked up): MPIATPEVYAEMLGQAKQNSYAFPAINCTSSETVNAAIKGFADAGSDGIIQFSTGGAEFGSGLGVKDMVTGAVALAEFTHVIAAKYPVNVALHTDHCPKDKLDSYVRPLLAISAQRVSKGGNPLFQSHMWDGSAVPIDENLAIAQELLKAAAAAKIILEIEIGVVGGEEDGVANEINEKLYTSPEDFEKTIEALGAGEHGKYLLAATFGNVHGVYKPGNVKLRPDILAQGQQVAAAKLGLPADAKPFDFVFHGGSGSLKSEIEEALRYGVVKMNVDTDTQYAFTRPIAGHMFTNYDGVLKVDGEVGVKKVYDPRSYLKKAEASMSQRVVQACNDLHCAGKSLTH
PrP UTR inh: inhibition of PrP 5' UTR reporter expression; cell-based PrP 5' UTR mRNA reporter, plate reader; inhibition, % (no concentration beside the values); actives 0.35% (n = 340,000); AID 488862; in the data active = inhibition above about 52%
BJeLR viability: BJeLR cell viability loss; BJeLR (HRASV12) viability, CellTiter-Glo ATP luminescence, 48 h; inhibition, % (concentration not given with the values); actives 0.17% (n = 300,000); in the data active = inhibition above about 50%
PfHsp40 yeast: compounds rescuing yeast from Plasmodium falciparum HSP40 toxicity | AID 504582 | actives 0.68% (n = 340,000) | growth rescue, % at 12.5 µM | S. cerevisiae expressing PfHsp40, growth rescue, ATP luminescence; in the data active = growth rescue above about 28%, passing the limit was not always enough;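 also: yeast W303a lacking pdr1 and pdr3 grown in galactose medium; growth measured after three days at 30 °C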
PrPC TRFRET: cell surface PrPC inhibition, primary TR-FRET screen. inhibition, % at 13.8 µM. TR-FRET read-out. actives 0.43% (n = 370,000). P04156; in the data active = inhibition above about 24%
GDH-TPI counter-1: GDH-TPI coupled enzyme inhibition counter-screen; actives 1.2% (n = 360,000); inhibition, % at 4.8 µM; GDH-TPI coupled enzyme counterscreen, NADH absorbance; AID 588335; in the data active = inhibition above about 30%
Mtb FBA confirm: confirmation of M. tuberculosis fructose-bisphosphate aldolase inhibitors; purified M. tuberculosis FBA, fluorescence read-out; actives 78% (n = 5,600); shares compounds with Mtb FBA inh; inhibition, % at 1 µM
GDH-TPI counter-2: inhibits GDH-TPI coupling enzymes, flagging Mtb FBA hits. shares compounds with Mtb FBA inh. actives 81% (n = 5,600). GDH-TPI coupled enzyme counterscreen, fluorescence. inhibition, % at 1 µM; in the data active = inhibition above about 10%
GDH-TPI DR: inhibits GDH-TPI coupling enzymes in dose response; IC50, µM; shares compounds with Mtb FBA inh; GDH-TPI coupled enzyme assay, fluorescence, artifact counterscreen; actives 79% (n = 170); call rule not given here
A number is an active result; . = inactive; / = not tested or not shown; + = active, no number. Rule as the data show it, unless noted: active = inhibition above about 27%; inactive = the rest.

SMILES	Mtb FBA inh	PrP UTR inh	BJeLR viability	PfHsp40 yeast	PrPC TRFRET	GDH-TPI counter-1	Mtb FBA confirm	GDH-TPI counter-2	others
Cc1ncc(C(=O)O)c(C(=O)O)c1N	34	.	.	.	.	.	.	15
CCc1ccc(NC(=O)NCCCN2CCCC2=O)cc1	.	.	.	.	.	.	/	/
CC(C)NC(=O)c1cc2c(s1)CCCC2	.	.	.	.	.	.	/	/
C=CCOc1c2ccc(C(=O)NCCc3ccc(C)cc3)cc2nn1C	.	.	.	.	.	.	/	/
COc1ccc(C(C(=O)Nc2ccc3c(c2)OCCO3)n2c(=O)c(-c3ccco3)nc3ccccc32)cc1 (stereo not given)	/	/	/	/	.	/	/	/
O=C(NC(=S)Nn1cnnc1)c1ccc(F)cc1Cl	.	.	.	.	.	.	/	/
CCCCc1cc(=O)oc2c(C)c(OCc3nn[nH]n3)ccc12	27.9	.	.	.	.	.	59.1	43.4
CC(C)C(=O)Nc1sc2c(c1-c1nc3ccccc3[nH]1)CCCC2	43	.	.	.	.	.	+	182
CCCn1nc2cc(C(=O)NCCc3ccc(C)cc3)ccc2c1OCC	55.3	.	.	.	.	.	64.2	66.6
CCc1cc(=O)oc2cc(OCC(=O)O)c(Cl)cc12	.	.	.	.	.	.	/	/
COC(=O)C(NC(=O)CCc1c(C)nc2c(c(C)nn2-c2ccccc2)c1C)C(C)C (stereo not given)	43.3	.	.	.	.	.	57.5	47.9
CC1=C(C(=O)Nc2ccccc2C(=O)NC2CCC(C)CC2)SCCO1 (stereo not given)	37.4	.	.	.	.	.	.	17.1
Nc1ccc2c(S(=O)(=O)O)cccc2c1S(=O)(=O)O	53	.	/	.	.	.	76	81
Cc1cc(NC(=O)CSCC(=O)N(C)Cc2ccc(Cl)cc2Cl)no1	.	.	.	.	.	.	/	/
C=C1[C@@H]2CC[C@H]3[C@]4(C)[C@@H](O)CC[C@@](C)(C(=O)OC)[C@H]4C[C@H](O)[C@]3(C2)[C@H]1O	/	/	/	/	.	/	/	/
Cc1ccc(-c2c(C#N)c(N)nc3c2CCCCCC3)o1	31.5	.	.	.	.	.	51.2	38.2
N#Cc1cc2ccncc2c2ccccc12	.	/	/	/	.	.	/	/
CCOC(=O)Cc1cc(=O)n2[nH]cc(-c3cccc(Br)c3)c2n1	.	.	.	.	.	.	/	/
Cn1c(-c2ccncc2)nc2ccccc21	.	.	.	.	.	.	/	/
COc1cccc(CC(=O)Nc2ccc3c(c2)c(=O)n(C)n3-c2ccc(C(C)(C)C)cc2)c1	.	/	/	/	.	.	/	/
O=C(NCC1CCCO1)c1cc2c(=O)[nH]c3ccccc3c2s1 (stereo not given)	35.0	.	/	.	.	.	53.0	55.1
CSc1nc(NCC(C)C)c2c3c(sc2n1)CN(C)CC3	48.8	.	.	.	.	.	58.7	57.1
O=C(COC(=O)CNC(=O)C1CCCCC1)Nc1ccccc1	.	/	/	/	.	.	/	/
O=S1(=O)CC2c3ccccc3CN2CN1C1CCCC1 (stereo not given)	/	/	/	/	.	/	/	/
CC(C)(C)OC(=O)C1[C@H](O)C=CC[C@H]1S(=O)c1ccccc1 (stereo not given in full)	/	/	/	/	.	/	/	/
SMILES	Mtb FBA inh	PrP UTR inh	BJeLR viability	PfHsp40 yeast	PrPC TRFRET	GDH-TPI counter-1	Mtb FBA confirm	GDH-TPI counter-2	others
CCOC(=O)C(=Cc1ccc(N(C)C)cc1)C(=O)c1ccccc1	.	/	/	/	.	/	/	/
CCO[C@@H]1c2c(ccc3ccc(=O)oc23)OC(C)(C)[C@H]1O	55.6	.	/	.	.	.	.	.	GDH-TPI DR=2.89
CC(=O)c1cccc(NC(=O)c2c(F)c(F)c(F)c(F)c2F)c1	.	.	.	.	.	.	/	/
CCCOc1ccc2c(CC)cc(=O)oc2c1C	35	.	.	.	.	.	92	80
COC(=O)[C@@]12C[C@@H](CC(=O)NCC3CCCCC3)C(=O)N(CCc3ccc(OC)c(OC)c3)C1=CCC(C)(C)C2	/	/	/	/	.	/	/	/
NC(=O)c1nsc(C(=O)N(c2ccccc2F)C(C(=O)NCc2ccccc2)c2ccc(O)cc2)c1N (stereo not given)	45	.	.	.	.	.	.	.
O=C(NCCc1ccccc1)c1ccccc1C(=O)NCCc1ccccc1	.	/	.	/	.	.	/	/
C#CCOCCOCCOCCNc1nc(N2CCN(C(=O)CCCCCCCCCCNC(=O)[C@H](CO)n3cc(CCCSC)nn3)CC2)nc(N2CCN(C(=O)CCCCCCCCCCNC(=O)[C@H](CCCCN)n3cc(CCO)nn3)CC2)n1	.	.	/	.	.	.	/	/
O=C(COCc1ccccc1)NC1CCCCN(Cc2ccc(Cl)cc2)C1=O (stereo not given)	/	/	/	/	.	/	/	/
CCNS(=O)(=O)c1ccc(CCC(=O)NCc2ccc(C)cc2)cc1	.	.	.	.	.	.	/	/
CCOC(=O)C1=C(C)OC(N)=C(C#N)C1c1cc2c(cc1[N+](=O)[O-])OCO2 (stereo not given)	33	.	.	.	.	.	42	26
CCN(CC)S(=O)(=O)c1cccc(C(=O)N/N=C/c2ccc(N3CCOCC3)cc2)c1	28.4	.	.	.	.	.	.	.
COCCCNc1nc(SCc2ccccc2)nc2sc3c(c12)CCC3	33.8	.	.	.	.	.	96.9	77.7
NC(=O)c1ccccc1NS(=O)(=O)Cc1ccc(Cl)cc1	70	.	.	.	.	.	.	.
Cc1ccc2nc(-c3ccc(NC(=O)CSc4nnc(-c5cc(C)[nH]n5)n4N)cc3)sc2c1	/	/	/	/	.	/	/	/
COc1ccc(N2CCN(C(=O)C3CCCN(S(=O)(=O)c4ccc(C)cc4)C3)CC2)cc1 (stereo not given)	.	.	.	.	.	.	/	/
Cn1c(=O)c2cc(NC(=O)NCc3ccccc3)ccc2n1C/C=C/c1ccccc1	77.2	/	/	/	.	.	98.7	60.3
O=C1NC(c2ccccc2Cl)Nc2ccccc21 (stereo not given)	57	.	.	.	.	.	114	100
Cc1cccc(NC(=O)CN2C(=O)N/C(=C\c3ccc(-c4cccc(C(=O)O)c4)o3)C2=O)c1	34	.	.	.	.	.	189	143
Cc1ccccc1CNC(=O)c1ccccc1N	78	.	.	.	.	.	+	191
CCc1nc(N2CCOCC2)c(C#N)c2c1CCCC2	38.0	.	.	.	.	.	+	+
Cc1c(CC(=O)O)c(=O)oc2c(C)c(OCc3c(F)cccc3Cl)ccc12	44	/	.	.	.	.	76	67
CC1CCCN(C(=O)c2cc(-c3cccs3)nc3ccccc23)C1 (stereo not given)	83.4	.	/	.	.	.	.	.
Cc1ccc(NS(=O)(=O)Cc2ccccc2)nc1	60.2	.	.	.	.	.	170.6	141.7
CN(C)CCCNC(=O)C[C@H]1C[C@H](C(=O)N2CCCCC2)[C@@]2(CCc3ccccc3)c3[nH]c4cc(-c5ccco5)ccc4c3CCN2C1=O	.	.	/	.	.	.	/	/
C[C@@H]1ON(C)[C@H]2C[C@H]3c4[nH]c5c(-c6ccc7c(c6)OCO7)cccc5c4CCN3C[C@@H]12	/	/	/	/	.	/	/	/
